Reference: PubChem BioAssay (NCI)
The panel holds about 83,000 compounds, 20% with a hit somewhere; the sample as a whole holds those more often.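 Negative percent growth values reflect cell death: -40 means 40% of the cells present at the start died, and -100 means all died.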 Unmarked numbers belong to inactive results. The source made the active and inactive calls. Rule for the calls: active = growth percent below 10; inactive = the rest.

Experiments:
Experiment in all cases: NCI-60 one-dose screen, 48 h (100 = growth as untreated, 0 = no growth, -100 = all killed)
Conditions in all cases: 10 µM unless noted
SK-MEL-2 melanoma = test system: SK-MEL-2 melanoma
EKVX NSCLC = test system: EKVX NSCLC
SN12C renal = test system: SN12C renal
UO-31 renal = test system: UO-31 renal
TK-10 renal = test system: TK-10 renal
ACHN renal = test system: ACHN renal
A498 renal = test system: A498 renal
CCRF-CEM leukemia = test system: CCRF-CEM leukemia
MOLT-4 leukemia = test system: MOLT-4 leukemia
RPMI-8226 leukemia = test system: RPMI-8226 leukemia
OVCAR-8 ovarian = test system: OVCAR-8 ovarian
OVCAR-5 ovarian = test system: OVCAR-5 ovarian
OVCAR-4 ovarian = test system: OVCAR-4 ovarian
SK-OV-3 ovarian = test system: SK-OV-3 ovarian
IGROV1 ovarian = test system: IGROV1 ovarian
NCI/ADR-RES ovarian = test system: NCI/ADR-RES ovarian
CAKI-1 renal = test system: CAKI-1 renal
SR leukemia = test system: SR leukemia
OVCAR-3 ovarian = test system: OVCAR-3 ovarian
HS 578T breast = test system: HS 578T breast

Structure (SMILES) | growth (SK-MEL-2 melanoma) | growth (EKVX NSCLC) | growth (SN12C renal) | growth (UO-31 renal) | growth (TK-10 renal) | growth (ACHN renal) | growth (A498 renal) | growth (CCRF-CEM leukemia) | growth (MOLT-4 leukemia) | growth (RPMI-8226 leukemia) | growth (OVCAR-8 ovarian) | growth (OVCAR-5 ovarian) | growth (OVCAR-4 ovarian) | growth (SK-OV-3 ovarian) | growth (IGROV1 ovarian) | growth (NCI/ADR-RES ovarian) | growth (CAKI-1 renal) | growth (SR leukemia) | growth (OVCAR-3 ovarian) | growth (HS 578T breast)
O=c1cc/c(=N\Nc2ccccc2)c(=O)/c1=N/Nc1ccccc1 | 126% | 100% | 112% | 97.5% | 170% | 99.7% | 93% | 86.7% | 106% | 18.9% | 109% | 107% | 107% | 109% | 60.1% | 95.2% | – | – | – | –
COc1ccc2c(c1)NC1=C(C(=O)OC1)C2c1cc(OC)c2c(c1)OCO2 (stereo not given) | 54.6% | 52.2% | 26.4% | 57.5% | 58.3% | – | 18.5% | 10.1% | 11.6% | 25.1% | 20.7% | – | 46% | 13% | 24.4% | 1.91% (active) | 43.4% | 2.24% (active) | -44.9% (active) | 14%
C=CCSc1n[nH]c(-c2cccs2)n1 | 3.39% (active) | 108% | 97.2% | 118% | 121% | 105% | 101% | 94.6% | – | 103% | 102% | 98.2% | 107% | 110% | 15.8% | 102% | – | – | 115% | 101%
OCc1ncc(-c2ccccc2)s1 | 113% | 87.8% | 121% | 97.9% | 110% | – | 116% | 90.6% | 110% | 87.6% | 107% | 92.2% | 97.5% | 99.4% | 113% | 22.1% | 81.8% | 107% | 101% | 108%
COc1cccc(/C=C2\Oc3cc(OCCCN4CCCC4)ccc3C2=O)c1 | 107% | 85.3% | 85.2% | 58.2% | 93.3% | 93% | – | 1.85% (active) | 59.5% | 61.6% | 91.4% | 89.1% | 112% | 109% | 73.6% | 89.1% | – | -22.9% (active) | 87.2% | 92.5%
C=C[C@@H]1C[C@H](O)Cc2ccccc2N1 | 123% | 107% | 103% | 99.5% | 95.5% | 107% | 99.9% | -30.7% (active) | – | 89.9% | 103% | 106% | 113% | 114% | 124% | 106% | – | – | 125% | 104%
COc1ccc(N=Cc2c(O)ccc3c2oc2cc(Cl)c(O)c(Cl)c23)cc1 | -1.58% (active) | 108% | 102% | 103% | 120% | 96.2% | 107% | – | 89.1% | 78.3% | 93.8% | 102% | 98.3% | 104% | – | 84.5% | – | 83% | 117% | 93.5%
S=C1CC(=S)NC(=S)N1 | 107% | 107% | 96.1% | 88% | 110% | – | 90.2% | 105% | 95.3% | 122% | 104% | 110% | 99% | 111% | 96.7% | 105% | 101% | 109% | 116% | 101%
COc1ccc2c(c1)cn1c3ccc(OC)cc3[nH]c(=O)c21 | -50.3% (active) | 48.5% | -11.8% (active) | -74.8% (active) | -89.6% (active) | -98.3% (active) | – | -64.8% (active) | -41.6% (active) | -37.8% (active) | -47.4% (active) | 21.3% | 40.4% | 22.5% | -54% (active) | -2.47% (active) | – | – | – | –
COc1ccc2c(c1)C(c1cc(OC)c3c(c1)OCO3)C1=C(COC1=O)N2 (stereo not given) | 33.2% | 41.1% | 28% | 62% | 60.8% | – | 30% | 7.1% (active) | 16.5% | 22.1% | 19% | – | 41.2% | 16.2% | 28.8% | 2.82% (active) | 51.1% | 6.1% (active) | -44% (active) | 21%
COc1ccc(-c2c(-c3cc(OC)c4c(c3)OCO4)noc2N)cc1 | 53.4% | 44.6% | 22.9% | 36.1% | 54.8% | – | 23.6% | 14.1% | 4.69% (active) | 23.8% | 9.5% (active) | – | 34.4% | 4.02% (active) | 14.6% | 13.8% | 38.7% | -7.43% (active) | -47.3% (active) | 28%
COc1cccc(CC(C)=C(c2ccc(OCCN(C)C)cc2)c2ccc(OCCN(C)C)cc2)c1 | 14% | 62% | -12.2% (active) | -91.3% (active) | -15.2% (active) | -82.4% (active) | 76.8% | – | -25.5% (active) | -31.1% (active) | -2.71% (active) | 21.2% | – | 70.2% | 8.66% (active) | 19% | – | -17% (active) | -17.8% (active) | 42.4%
COc1ccc(C(=O)c2cc(OC)c3c(c2)OCO3)cc1O | 71.7% | 58.4% | 31.4% | 46.6% | 66% | – | 61.9% | 16.5% | 17.8% | 24.7% | 17.8% | – | 37.7% | 8.88% (active) | 27.9% | 2.68% (active) | 55.5% | 9.89% (active) | -41.7% (active) | 12.2%
CCN(CC)c1ccc(C(=N)c2ccc(N(CC)CC)cc2)cc1 | -66.6% (active) | 12.4% | 0.751% (active) | -33.6% (active) | 10% | – | -44.3% (active) | 12.1% | – | -32.1% (active) | -8.61% (active) | -22.1% (active) | 12.7% | -36.6% (active) | -24.8% (active) | -49.9% (active) | -9.36% (active) | – | -38.3% (active) | -47.2% (active)
COC(=O)C1CCCN1C(=O)[C@@H]1CCCN1C(=O)[C@H](Cc1c[nH]c2ccccc12)NC(=S)Nc1cc(C(F)(F)F)cc(C(F)(F)F)c1 (stereo not given in full) | 67.5% | 49.8% | 65.5% | 49.7% | 56.7% | – | 65.4% | 24% | 27% | 36.6% | 42.7% | – | 61.1% | 87.4% | 47.1% | 52.6% | 33.7% | 0.677% (active) | 57.2% | 65.4%
O=C(NNC(=S)Nc1ccccc1)c1cc2ccc1CCc1ccc(cc1)CC2 | 74.5% | 76.3% | 58.3% | 82.2% | 99.6% | 61.4% | 61% | 33.8% | 57% | 46.4% | 68.2% | 92.2% | 47.8% | 113% | – | 67.2% | – | – | 55.5% | 97.2%
O=C1NC(=C(Cl)Cl)/C(=N/S(=O)(=O)N2CCC(C3(C(F)(F)F)N=N3)CC2)N1 | 101% | 89.6% | 87.7% | 85.7% | 97% | 103% | 94.9% | – | 54.9% | 23.9% | 96.2% | 105% | 98.1% | – | 43.5% | 106% | – | 13.3% | 40% | 95.8%
COc1ccc(C2=CC(c3cc(OC)c(OC)c(OC)c3)NC(=O)N2)cc1OC (stereo not given) | 20.7% | 35.5% | 23.7% | 22.8% | 12.8% | – | 19.3% | 6.59% (active) | 17.9% | 4.8% (active) | 18.8% | 34.6% | 18.8% | 23.3% | -17.7% (active) | 13.7% | 5.82% (active) | 9.57% (active) | -24% (active) | 7.62% (active)
